# Measurements from PubChem BioAssay (NCATS).
# Results filed as inconclusive are left out. A call without a number means that no potency is given here. Activity calls are given as the source filed them. Calls come from the whole dose curve; tested in HEK293 reporter line.
# Experiment: qHTS for Inhibitors of the Functional Ribonucleoprotein Complex (vRNP) of Lassa (LASV) Arenavirus: Viability assay - alamar blue signal for LASV Primary Screen (AID 1347083)
# Settings: cell viability, alamar blue fluorescence (LASV minigenome counter-screen); series mostly up to 57.5 µM
# Note: nearly all actives have a fitted effect of over 80% in size.
# Potency is the fitted concentration of half-maximal effect.
row,Compound,Potency
1,COc1cc2c(=O)c(-c3ccc(O)cc3)coc2cc1OC1OC(CO)C(O)C(O)C1O (stereo not given),inactive
2,CC1=C2C(=O)OC(c3ccoc3)C2(C)CCC1 (stereo not given),inactive
3,O=C(/C=C/c1ccc(O)c(O)c1)c1ccc(O)cc1O,inactive
4,CCOC(=O)[C@H]1O[C@H]1C(=O)N[C@@H](CC(C)C)C(=O)NCCC(C)C,inactive
5,C/C(=C/CCC(C)[C@H]1CC[C@@]2(C)C3=C(CC[C@]12C)[C@@]1(C)CCC(=O)C(C)(C)[C@@H]1CC3)C(=O)O (stereo not given in full),inactive
6,C[C@]12CCC(=O)C=C1[C@@H]1CC1[C@H]1[C@H]3[C@@H]4C[C@H]4[C@@]4(CCC(=O)O4)[C@@]3(C)CC[C@H]12 (stereo not given in full),inactive
7,CCOC(=O)[C@H](CCc1ccccc1)N[C@@H](C)C(=O)N1CCCC1C(=O)O (stereo not given in full),inactive
8,[3H]C([3H])([3H])C(O)(CCC[C@@H](C)C1CC[C@H]2/C(=C/C=C3/C[C@@H](O)CCC3=C)CCC[C@]12C)C([3H])([3H])[3H] (stereo not given in full),inactive
9,CC1(C)C2CC1[C@@](C)(O)[C@H](O)C2 (stereo not given in full),inactive
10,C[C@@H]1CC[C@@]23COC(=O)C2=CCC[C@@H]3[C@@]1(C)CC/C(=C/CO)CO,inactive
11,CC(C)CCCCCCCCCCCCC(=O)NCC(=O)NC1C(O)C(O)C(Nc2ncnc3nc[nH]c23)OC1C(O)CO (stereo not given),inactive
12,CC(C)COC(=O)c1ccccc1,inactive
13,COc1cc(=O)n(C)c2c(O)cccc12,inactive
14,C=CC[C@]12C[C@@H](OC)C(=O)C=C1O[C@@H](c1ccc(OC)c(OC)c1)[C@H]2C,inactive
15,CN(C)CCOc1ccc(-c2nc(-c3ccc4c(c3)CCC4=NO)c(-c3ccncc3)[nH]2)cc1,inactive
16,C=C(C)[C@@H](O)COc1c2ccoc2cc2oc(=O)ccc12,inactive
17,C/C=C\C/C=C/CCCCCCCCOC(C)=O,inactive
18,C[C@]12CCC(=O)C=C1CC[C@@H]1[C@H]2[C@@H](O)C[C@@]2(C)[C@H]1CC[C@]2(O)C(=O)CO,inactive
19,COc1cc(C(C)=O)cc(OC)c1O,inactive
20,Cc1nc(Nc2n[nH]c3c2CN(C(=O)N[C@H](CN(C)C)c2ccccc2)C3(C)C)c2sccc2n1,193 nM (active)

row,Compound,Potency
1,OCCN1C[C@H](O)[C@@H](O)[C@H](O)[C@@H]1CO,inactive
2,C[C@@H]1O[C@@H](O[C@H]2[C@H](O)[C@@H](O)[C@H](Oc3c(-c4ccc(O)c(O)c4)oc4cc(O)cc(O)c4c3=O)O[C@@H]2CO)[C@H](O)[C@H](O)[C@H]1O,inactive
3,COc1cc(/C=C/c2ccc(O)cc2)cc(OC)c1,inactive
4,CCCCOC(=O)C(C)OC(=O)CCC (stereo not given),inactive
5,CCCSSCCC,inactive
6,C/C(=C\C(=O)O)CC(=O)O,inactive
7,NC1(C(=O)N[C@@H](CCO)c2ccc(Cl)cc2)CCN(c2ncnc3[nH]ccc23)CC1,385 nM (active)
8,CC(=O)Nc1ccccc1O,inactive
9,O=C(Nc1ncc(SCCN2CCCC2)s1)[C@]1(c2ccc(S(=O)(=O)C3CC3)cc2)C[C@@H]1C1CCCCC1,inactive
10,CC(C)=CCc1c(-c2ccc(O)cc2O)oc2cc3c(c(O)c2c1=O)C=CC(C)(C)O3,inactive
11,CCCCCCC[C@@H](C/C=C/CCC(=O)N(C)C/C(=C/Cl)C/C(=C\C(=O)N1CC(OC)=CC1=O)OC)OC,inactive
12,C=C[C@@]1(C)CCC(/C(C)=C/C=C/C(C)(C)O)C[C@@H]1C(=C)C (stereo not given in full),inactive
13,C[C@]12CCC3=C4CCC(=O)C=C4CC[C@@H]3[C@H]1CC[C@@]2(O)CC#N,inactive
14,CCOC(=O)c1cccc(C(=O)OCC)n1,inactive
15,CC12CCC(=O)C=C1C(O)CC1C2CCC2(C)C1CCC2(O)C(=O)CO (stereo not given),inactive
16,Nc1nc2c(ncn2[C@@H]2O[C@H](COP(=O)(O)OP(=O)(O)O)[C@@H](O)[C@H]2O)c(=O)[nH]1,inactive
17,C[C@H]1[C@H](C)CC[C@]2(C(=O)O)CC[C@]3(C)C(=CC[C@@H]4[C@@]5(C)C[C@@H](O)[C@H](O)C(C)(C)[C@@H]5CC[C@]43C)[C@H]12,inactive
18,CC(=O)N1CCN(c2ccc(OCc3nn(C)c(C)c3-c3cccc4c(CCCOc5cc(C)c(Cl)c(C)c5)c(C(=O)O)n(Cc5cccnc5)c34)cc2)CC1,inactive
19,C[C@]1(CC/C(=C/CO)CO)[C@H](CO)CC[C@@]23COC(=O)C2=CCC[C@@H]31,inactive
20,Nc1nc(Nc2ccccc2)nc2c1ncn2[C@@H]1O[C@H](CO)[C@@H](O)[C@H]1O,inactive

# Experiment: qHTS for Inhibitors of the Functional Ribonucleoprotein Complex (vRNP) of Lymphocytic Choriomeningitis Arenaviruses (LCMV): Viability assay - alamar blue signal for LCMV Primary Screen (AID 1347085)
# Settings: alamar blue viability counter-screen, LCMV vRNP screen cells; series mostly up to 57.5 µM
row,Compound,Potency
1,COc1cc2c(=O)c(-c3ccc(O)cc3)coc2cc1OC1OC(CO)C(O)C(O)C1O (stereo not given),inactive
2,CC1=C2C(=O)OC(c3ccoc3)C2(C)CCC1 (stereo not given),inactive
3,O=C(/C=C/c1ccc(O)c(O)c1)c1ccc(O)cc1O,inactive
4,CCOC(=O)[C@H]1O[C@H]1C(=O)N[C@@H](CC(C)C)C(=O)NCCC(C)C,inactive
5,C/C(=C/CCC(C)[C@H]1CC[C@@]2(C)C3=C(CC[C@]12C)[C@@]1(C)CCC(=O)C(C)(C)[C@@H]1CC3)C(=O)O (stereo not given in full),inactive
6,C[C@]12CCC(=O)C=C1[C@@H]1CC1[C@H]1[C@H]3[C@@H]4C[C@H]4[C@@]4(CCC(=O)O4)[C@@]3(C)CC[C@H]12 (stereo not given in full),inactive
7,CCOC(=O)[C@H](CCc1ccccc1)N[C@@H](C)C(=O)N1CCCC1C(=O)O (stereo not given in full),inactive
8,[3H]C([3H])([3H])C(O)(CCC[C@@H](C)C1CC[C@H]2/C(=C/C=C3/C[C@@H](O)CCC3=C)CCC[C@]12C)C([3H])([3H])[3H] (stereo not given in full),inactive
9,CC1(C)C2CC1[C@@](C)(O)[C@H](O)C2 (stereo not given in full),inactive
10,C[C@@H]1CC[C@@]23COC(=O)C2=CCC[C@@H]3[C@@]1(C)CC/C(=C/CO)CO,inactive
11,CC(C)CCCCCCCCCCCCC(=O)NCC(=O)NC1C(O)C(O)C(Nc2ncnc3nc[nH]c23)OC1C(O)CO (stereo not given),inactive
12,CC(C)COC(=O)c1ccccc1,inactive
13,COc1cc(=O)n(C)c2c(O)cccc12,inactive
14,C=CC[C@]12C[C@@H](OC)C(=O)C=C1O[C@@H](c1ccc(OC)c(OC)c1)[C@H]2C,inactive
15,CN(C)CCOc1ccc(-c2nc(-c3ccc4c(c3)CCC4=NO)c(-c3ccncc3)[nH]2)cc1,inactive
16,C=C(C)[C@@H](O)COc1c2ccoc2cc2oc(=O)ccc12,inactive
17,C/C=C\C/C=C/CCCCCCCCOC(C)=O,inactive
18,C[C@]12CCC(=O)C=C1CC[C@@H]1[C@H]2[C@@H](O)C[C@@]2(C)[C@H]1CC[C@]2(O)C(=O)CO,inactive
19,COc1cc(C(C)=O)cc(OC)c1O,inactive
20,Cc1nc(Nc2n[nH]c3c2CN(C(=O)N[C@H](CN(C)C)c2ccccc2)C3(C)C)c2sccc2n1,96.8 nM (active)

row,Compound,Potency
1,OCCN1C[C@H](O)[C@@H](O)[C@H](O)[C@@H]1CO,inactive
2,C[C@@H]1O[C@@H](O[C@H]2[C@H](O)[C@@H](O)[C@H](Oc3c(-c4ccc(O)c(O)c4)oc4cc(O)cc(O)c4c3=O)O[C@@H]2CO)[C@H](O)[C@H](O)[C@H]1O,inactive
3,COc1cc(/C=C/c2ccc(O)cc2)cc(OC)c1,inactive
4,CCCCOC(=O)C(C)OC(=O)CCC (stereo not given),inactive
5,CCCSSCCC,inactive
6,C/C(=C\C(=O)O)CC(=O)O,inactive
7,NC1(C(=O)N[C@@H](CCO)c2ccc(Cl)cc2)CCN(c2ncnc3[nH]ccc23)CC1,611 nM (active)
8,CC(=O)Nc1ccccc1O,inactive
9,O=C(Nc1ncc(SCCN2CCCC2)s1)[C@]1(c2ccc(S(=O)(=O)C3CC3)cc2)C[C@@H]1C1CCCCC1,inactive
10,CC(C)=CCc1c(-c2ccc(O)cc2O)oc2cc3c(c(O)c2c1=O)C=CC(C)(C)O3,inactive
11,CCCCCCC[C@@H](C/C=C/CCC(=O)N(C)C/C(=C/Cl)C/C(=C\C(=O)N1CC(OC)=CC1=O)OC)OC,inactive
12,C=C[C@@]1(C)CCC(/C(C)=C/C=C/C(C)(C)O)C[C@@H]1C(=C)C (stereo not given in full),inactive
13,C[C@]12CCC3=C4CCC(=O)C=C4CC[C@@H]3[C@H]1CC[C@@]2(O)CC#N,inactive
14,CCOC(=O)c1cccc(C(=O)OCC)n1,inactive
15,CC12CCC(=O)C=C1C(O)CC1C2CCC2(C)C1CCC2(O)C(=O)CO (stereo not given),inactive
16,Nc1nc2c(ncn2[C@@H]2O[C@H](COP(=O)(O)OP(=O)(O)O)[C@@H](O)[C@H]2O)c(=O)[nH]1,inactive
17,C[C@H]1[C@H](C)CC[C@]2(C(=O)O)CC[C@]3(C)C(=CC[C@@H]4[C@@]5(C)C[C@@H](O)[C@H](O)C(C)(C)[C@@H]5CC[C@]43C)[C@H]12,inactive
18,CC(=O)N1CCN(c2ccc(OCc3nn(C)c(C)c3-c3cccc4c(CCCOc5cc(C)c(Cl)c(C)c5)c(C(=O)O)n(Cc5cccnc5)c34)cc2)CC1,inactive
19,C[C@]1(CC/C(=C/CO)CO)[C@H](CO)CC[C@@]23COC(=O)C2=CCC[C@@H]31,inactive
20,Nc1nc(Nc2ccccc2)nc2c1ncn2[C@@H]1O[C@H](CO)[C@@H](O)[C@H]1O,inactive
